The campaign covered roughly 320,000 compounds. About 2,200 (0.69%) were called active. The full list was thinned out, with actives kept by preference. Values without a mark were called inactive. Rule as the data show it: active = inhibition above about 43%; inactive = the rest.

Sequence of Prolyl endopeptidase-like (Homo sapiens) (Q4J6C6 whole entry, looked up): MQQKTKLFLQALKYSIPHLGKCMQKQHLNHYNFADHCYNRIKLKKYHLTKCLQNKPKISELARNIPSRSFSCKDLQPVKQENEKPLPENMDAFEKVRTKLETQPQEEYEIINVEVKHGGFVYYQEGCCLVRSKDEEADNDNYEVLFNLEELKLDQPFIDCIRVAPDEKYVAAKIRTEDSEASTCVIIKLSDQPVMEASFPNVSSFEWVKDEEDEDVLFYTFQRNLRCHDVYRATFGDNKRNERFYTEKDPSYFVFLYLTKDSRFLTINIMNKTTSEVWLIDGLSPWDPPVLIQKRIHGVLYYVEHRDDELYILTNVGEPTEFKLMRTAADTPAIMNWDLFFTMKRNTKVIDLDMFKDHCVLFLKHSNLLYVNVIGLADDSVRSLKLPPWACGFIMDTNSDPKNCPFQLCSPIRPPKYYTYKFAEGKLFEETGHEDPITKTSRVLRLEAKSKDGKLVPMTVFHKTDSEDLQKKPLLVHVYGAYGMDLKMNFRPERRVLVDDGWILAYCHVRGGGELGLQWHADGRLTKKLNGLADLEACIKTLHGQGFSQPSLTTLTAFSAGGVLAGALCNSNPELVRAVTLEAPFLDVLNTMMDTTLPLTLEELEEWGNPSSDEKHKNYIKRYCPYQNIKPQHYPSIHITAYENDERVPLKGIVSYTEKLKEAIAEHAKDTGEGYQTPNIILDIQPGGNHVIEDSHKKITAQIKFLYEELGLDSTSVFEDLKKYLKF

This experiment addresses Prolyl endopeptidase-like (Homo sapiens) (UniProt Q4J6C6). The experiment is described as follows: human PREPL activity-probe blockers – biochemical, fluorescence polarization, primary screen (AID 2751).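 Also: 0% = enzyme with DMSO and 100% = wells lacking enzyme.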 Particulars: recombinant PREPL, fluorescence polarization activity-based probe; at 5.96 µM; hits give high values.
Turning to `COc1ccc2[nH]c3c(c2c1)CCN[C@H]3C`, the inhibition was 48.8% (active).

Regarding `Cn1c(O)c(C=NCCCC(=O)O)c(=O)n(C)c1=O`, the inhibition is -8.04%.

As to `Cc1c(Oc2cc(NN3CCCCC3)c([N+](=O)[O-])cc2[N+](=O)[O-])cccc1[N+](=O)[O-]`, the inhibition is 4.76%.

On to `O=C(O)C1CSC(c2cccnc2)N1` (stereo not given), for which the inhibition is 3.28%.

`COc1ccc(C2NCc3ccc4c(c3-n3cccc32)OCO4)cc1OC` (stereo not given): the inhibition is -15.2%.

For `O=C(N/N=C/c1c(O)n(C2CC2)c(=S)[nH]c1=O)c1ccccc1Cl`, the inhibition is -3.24%.

Consider `CCOc1cccc(=NC2CCCCC2)c2c(C)[nH]c(C)c12`, for which the inhibition is 52.1% (active).

Consider `O=C(NCC(c1cccnc1)N1CCN(c2ccccc2)CC1)Oc1ccccc1` (stereo not given), for which the inhibition is 46.3% (active).

On to `CCOc1ccc(-c2cc(C)[n+](CCN(CC)CC)c(-c3ccc(OCC)cc3)c2)cc1`, for which the inhibition is 10.9%.

For the molecule `N[C@@H](Cc1c[nH]c2ccccc12)c1nnc(SCc2c(F)cccc2Cl)o1`, the inhibition was 2.17%.

As for `Cc1nc2ccccn2c1P(=S)(N1CCCCC1)N1CCCCC1`, the inhibition was -7.5%.

As to `COC(=O)N(c1ccc(OC)cc1)P1(=S)OCCC(C)O1` (stereo not given), the inhibition is 8.63%.

Regarding `COc1ccccc1N1CCN(C(CNC(=O)Oc2ccccc2)c2cccnc2)CC1` (stereo not given), the inhibition was 1.24%.

Regarding `COC(=O)C(c1ccccc1)N1CCCCCC1` (stereo not given), the inhibition is 1.34%.

`CCN(CC)C(=O)c1ccc(NC(=O)c2cc(-n3cnnc3)ccc2Cl)cc1`: the inhibition is 15.1%.

What is called inhibition is the change of the read-out against control, counted positive when it falls.

The values are drawn from PubChem BioAssay AID2751 (The Scripps Research Institute Molecular Screening Center, 2010).
